Experimental data published in the supplement of paper PMC3334620.
Over roughly 33,000 sequences, “E-score (-0.5 to 0.5)” has its median near -0.053; the highest 2% begin near 0.37. This excerpt belongs to a sample that is enriched for the highest values.

The sequences below were run against Hap1 (UniProt P0CE41) (assay: PBM E-score (8-mer binding enrichment) (E-score (-0.5 to 0.5)); higher = stronger / more preferred TF binding). Details: protein concentration: 200 nM; construct: GST-DNA-binding domain.
How it was run: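 Detection of bound protein used fluorescent anti-GST, with scans normalised by masliner. The proteins were GST-tagged yeast transcription factors applied at about 100-200 nM to universal all-10-mer Agilent arrays made double-stranded by primer extension. Each ungapped eight-base word, pooled with its reverse complement, was scored with an E-score from the Universal PBM Analysis Suite.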

UniProt P0CE41, sequence (P0CE41 whole entry, the tested form may be a part): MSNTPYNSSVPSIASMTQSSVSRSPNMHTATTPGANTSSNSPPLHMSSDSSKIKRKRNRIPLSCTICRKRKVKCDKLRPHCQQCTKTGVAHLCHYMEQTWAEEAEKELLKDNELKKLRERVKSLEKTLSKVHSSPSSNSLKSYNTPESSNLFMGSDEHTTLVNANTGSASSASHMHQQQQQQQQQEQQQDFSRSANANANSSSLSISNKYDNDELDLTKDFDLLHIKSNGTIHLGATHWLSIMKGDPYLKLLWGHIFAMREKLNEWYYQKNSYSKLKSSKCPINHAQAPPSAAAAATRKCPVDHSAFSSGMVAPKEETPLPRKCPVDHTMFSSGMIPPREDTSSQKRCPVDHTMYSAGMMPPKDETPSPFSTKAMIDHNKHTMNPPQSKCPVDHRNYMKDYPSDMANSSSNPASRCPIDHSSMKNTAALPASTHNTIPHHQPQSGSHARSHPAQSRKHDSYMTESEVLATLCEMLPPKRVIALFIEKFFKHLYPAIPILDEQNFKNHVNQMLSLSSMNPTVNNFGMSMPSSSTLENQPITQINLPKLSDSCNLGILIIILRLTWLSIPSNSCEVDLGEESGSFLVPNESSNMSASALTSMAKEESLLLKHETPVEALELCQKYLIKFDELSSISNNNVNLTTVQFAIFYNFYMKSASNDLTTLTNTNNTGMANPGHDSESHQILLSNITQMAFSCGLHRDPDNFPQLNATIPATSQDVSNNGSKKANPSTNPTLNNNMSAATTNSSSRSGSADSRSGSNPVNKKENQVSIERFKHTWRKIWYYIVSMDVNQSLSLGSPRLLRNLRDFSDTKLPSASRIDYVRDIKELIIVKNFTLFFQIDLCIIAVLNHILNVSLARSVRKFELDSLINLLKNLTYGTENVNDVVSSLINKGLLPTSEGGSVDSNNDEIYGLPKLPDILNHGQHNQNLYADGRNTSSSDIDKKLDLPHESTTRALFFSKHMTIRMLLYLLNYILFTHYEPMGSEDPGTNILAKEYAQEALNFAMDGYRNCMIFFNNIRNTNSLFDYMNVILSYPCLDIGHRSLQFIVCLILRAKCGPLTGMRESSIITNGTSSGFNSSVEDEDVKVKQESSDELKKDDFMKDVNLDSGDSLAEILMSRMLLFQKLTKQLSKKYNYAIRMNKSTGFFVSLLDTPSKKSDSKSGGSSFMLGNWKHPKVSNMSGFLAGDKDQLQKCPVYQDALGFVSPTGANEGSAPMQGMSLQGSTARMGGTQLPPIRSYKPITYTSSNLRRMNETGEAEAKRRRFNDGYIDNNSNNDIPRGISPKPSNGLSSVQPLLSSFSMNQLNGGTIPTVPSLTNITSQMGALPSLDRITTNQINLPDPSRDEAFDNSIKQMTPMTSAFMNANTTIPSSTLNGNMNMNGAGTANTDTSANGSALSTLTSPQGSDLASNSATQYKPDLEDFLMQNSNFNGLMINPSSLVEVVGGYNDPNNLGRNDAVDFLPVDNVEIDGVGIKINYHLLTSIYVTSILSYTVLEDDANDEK

Row | Sequence | PBM E-score
1 | AAACGCCC | 0.263
2 | CGGCCGGC | 0.422
3 | CTTTCCGA | 0.316
4 | GTCCACAC | 0.0984
5 | AGACCTCT | -0.208
6 | ACCGGCGT | 0.282
7 | CACCGGAC | 0.417
8 | TCCCCGGA | 0.377
9 | CATTTGCC | -0.0698
10 | AAAGCCGA | 0.426
11 | GACCGAAC | 0.347
12 | CTTGGAGA | -0.0528
13 | AATTGTGG | -0.245
14 | CCGGTCCA | 0.237
15 | ACTAAAGG | -0.181
16 | AGATCCGA | 0.359
17 | GCCGGAAA | 0.395
18 | GGAATCAC | 0.196
19 | ACCAGTGA | -0.18
20 | ACCCGATC | 0.244
21 | AGCCGGCG | 0.352
22 | ACCCAGTA | -0.253

Row | Sequence | PBM E-score
23 | ACCGCCGG | 0.365
24 | CGCCGGCC | 0.396
25 | AGGACCGA | 0.311
26 | CATCACAG | -0.258
27 | ACGGAATC | 0.28
28 | GTTCCATA | -0.0357
29 | AAAGACAC | -0.0224
30 | CGGTGATC | 0.26
31 | CCGGCCGG | 0.456
32 | TCGAAAAA | 0.0162
33 | GAATGCAC | -0.00315
34 | AGACTAAG | -0.103
35 | ACCGGGCC | 0.373
36 | CGACCGGA | 0.412
37 | GTATCCCA | -0.135
38 | TTGCAAAA | -0.00902
39 | CTGTCCGC | 0.113
40 | CGCGAATA | 0.182
41 | GGGTCTTA | 0.0728
42 | ACGGACAG | 0.113
43 | AGCCCTAC | -0.129
44 | CATTCAGA | -0.141

Row | Sequence | PBM E-score
45 | AAACCCTA | -0.136
46 | GCGATAAA | 0.258
47 | AAACCCGT | 0.361
48 | CCCGGAGA | 0.428
49 | ACCCATGC | -0.249
50 | ATGAAGAA | -0.136
51 | ATATCTCC | 0.437
52 | GGCTAAAA | 0.0064
53 | CGCCGGTA | 0.345
54 | ATGCCTTG | -0.2
55 | CTGGTTTA | -0.309
56 | CAGGAAGC | -0.0892
57 | ACATGTAG | -0.081
58 | CCCCCGGG | 0.324
59 | GCACTCGC | -0.0299
60 | ATTATCGC | 0.132
61 | AGCGAACT | -0.137
62 | AAGCAATA | -0.0998
63 | GTCCGAGA | 0.437
64 | CGCCGGCA | 0.349
65 | TATCCCGA | 0.221
66 | GGGTTACA | 0.0182

Row | Sequence | PBM E-score
67 | CCGAAATC | 0.401
68 | ACAACTTC | 0.00956
69 | TCCGGACA | 0.444
70 | ACAGCTAC | -0.11
71 | ACTAGTAC | -0.173
72 | GACCCCGC | 0.134
73 | GTCAGCAA | -0.157
74 | ATAACGGA | 0.414
75 | AACCGATA | 0.421
76 | CAAAGAGC | -0.176
77 | ATCGGATA | 0.404
78 | AGTGCACT | -0.0451
79 | AGTCCCGG | 0.322
80 | CCCCGATC | 0.35
81 | AGTCCGAC | 0.36
82 | TCGGACAA | 0.394
83 | CAGCGGAA | 0.139
84 | CTACCGAA | 0.0576
85 | AAAACCCC | 0.187
86 | CGCCGTCC | 0.0969
87 | ATCGGAGG | 0.227
